The values that follow come from paper PMC6212790, “How bacterial xenogeneic silencer rok distinguishes foreign from self DNA in its resident genome”.

Whole data set: some 33,000 sequences, median “e-score” near -0.037, cut for the highest 2% near 0.34. The full list was thinned out, with the highest values kept by preference.

In this assay the target is T1, GST-Rok (full length) (Bacillus subtilis subsp. subtilis str. …, UniProt O34857 1-191).
T1 sequence: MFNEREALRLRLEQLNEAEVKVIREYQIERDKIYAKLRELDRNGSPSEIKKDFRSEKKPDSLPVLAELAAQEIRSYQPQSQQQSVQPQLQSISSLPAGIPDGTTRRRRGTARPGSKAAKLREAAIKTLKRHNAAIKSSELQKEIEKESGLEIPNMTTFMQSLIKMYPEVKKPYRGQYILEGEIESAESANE
The assay can be described thus: protein binding microarray; Rok is a gene silencer of Bacillus subtilis; high values mean tight binding. The following applies: protein: recombinant; tags: GST (pTH5325, pDEST15-Magic modified); dsDNA, one strand shown. The method in brief: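 Each has a 25-mer constant primer and a 35-mer variable part from a de Bruijn sequence of order 10, covering every non-palindromic 8-mer at least 32 times (palindromic 16). Preference for each 8-mer is given as a rank-based, unitless enrichment score (E-score). Its range runs from 0.5 (most favored) to −0.5 (most disfavored).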
With ATACCATC, the binding signal is 0.198 E-score.
Next, AATTTCTA: 0.344 E-score.
Then CGTAGTTC, with 0.255 E-score; and ATATGTAC, with 0.345 E-score.
Take CATAGTAA: the binding signal stood at 0.271 E-score.
Next, TACTTACA: 0.331 E-score; CATTCTAG: 0.259 E-score; ACTAACTG: 0.163 E-score.
As for CAAGGTCG, the binding signal is -0.126 E-score.
For CCCGTACG, the binding signal amounted to -0.101 E-score.
Consider ATATCTGC, for which the binding signal worked out at 0.221 E-score.
Turning to ATCGAAAC, the binding signal is 0.0448 E-score.
For the sequence ACAACGAC, the binding signal is 0.0795 E-score.
Consider CTTCCTTA, for which the binding signal was -0.172 E-score.
Then GCTATCAA, with 0.164 E-score.
Then CGTCGTTC, with -0.0713 E-score.
Next, GTTGAGGA: -0.0613 E-score; CTATACTA: 0.288 E-score.
As to GTATTGTA, the binding signal is 0.238 E-score.
For the sequence AGCTACCG, the binding signal was determined as 0.309 E-score.
Then AGATAAGG, with 0.0533 E-score.
Next, CGCTGTGA: -0.0511 E-score.
In the case of AGCGGGGA, the binding signal was -0.076 E-score.
Then ACTATAAG, with 0.268 E-score; and CGCGATGC, with -0.0559 E-score; and GATATATC, with 0.39 E-score.
CGTGACAA: the binding signal came out at -0.11 E-score.
Next, TCGGTAAA: 0.136 E-score; ACTATAAC: 0.214 E-score; TTAGCTAA: 0.129 E-score.
As to TATACAGA, the binding signal came to 0.342 E-score.
Next, GATTTCGA: 0.183 E-score; AGAATCTA: 0.337 E-score; ACTACTGG: 0.224 E-score.
Next, TGCTGCAA: -0.149 E-score.
Then ATAGAAAA, with 0.324 E-score.
For CGTAGCTA, the binding signal stood at 0.365 E-score.
As to AATCTAGT, the binding signal worked out at 0.377 E-score.
Then CCAAAATA, with 0.164 E-score; and AGTATTAT, with 0.358 E-score.
Then ATCCTTCC, with -0.158 E-score.
Next, GATCATTA: 0.355 E-score.
As for CAATTATA, the binding signal was found to be 0.363 E-score.
Next, AATTAGTG: 0.322 E-score; GTTATGTA: 0.269 E-score.
Then AACTTTCG, with -0.0406 E-score; and GCAGAACC, with -0.0431 E-score.
Next, ATATATAG: 0.416 E-score; GGTAATAA: 0.313 E-score; GTCAAAAC: 0.00409 E-score.
With CATTGGTA, the binding signal is 0.223 E-score.
Then CCAGTAGA, with 0.166 E-score.
For the sequence CAACTAGC, the binding signal amounted to 0.203 E-score.
Then ATAGATAG, with 0.34 E-score; and ATAAATTG, with 0.336 E-score.
Next, ACCGGACC: -0.0925 E-score; AGTAGCCA: -0.0245 E-score.
Next, CATACCTA: 0.334 E-score.
Turning to AGATAGTC, the binding signal was 0.0258 E-score.
Then AATATGTC, with 0.106 E-score; and CAACTACG, with 0.12 E-score; and ACGCAAAC, with 0.106 E-score.
Then AGAGTGGA, with -0.109 E-score.
Consider CAGAGCTC, for which the binding signal was found to be -0.162 E-score.
GCAGTCTA: the binding signal was 0.0175 E-score.
Next, CATAAATA: 0.195 E-score.
Next, ACAATGAC: 0.00584 E-score; GTAATGGA: 0.266 E-score; GAAATGTA: 0.351 E-score.
Then AGTTACTG, with 0.207 E-score.
In the case of CGGGTACA, the binding signal worked out at 0.154 E-score.
Next, CCAGGAGC: -0.14 E-score; CAAATCTC: 0.0513 E-score; AGCTACCA: 0.358 E-score.
Next, ATCCCAAA: 0.0535 E-score; AGTGATAG: 0.377 E-score; ACTAGAAG: 0.215 E-score.
For the sequence TAATTCAA, the binding signal was found to be 0.105 E-score.
AGTATACC: the binding signal was determined as 0.164 E-score.
Then AATATATC, with 0.412 E-score.
Next, GGAAGGTA: 0.0109 E-score; ACGTCATA: 0.128 E-score; AGTTGCGA: 0.0582 E-score.
Then AGCCCTTA, with -0.135 E-score; and CGACTACG, with -0.0988 E-score.
In the case of GACAGAAC, the binding signal is -0.0014 E-score.
Next, CGTAAGGC: -0.174 E-score; TCGCACAA: 0.0863 E-score; AAATAGTC: 0.119 E-score.
Next, CTAGTTAC: 0.418 E-score; GGATTGAC: -0.0238 E-score.
Then AGCGCTGG, with -0.124 E-score; and CAATAGTC, with 0.101 E-score.
Take CGGCGGTC: the binding signal is -0.184 E-score.
Next, CAATGATG: 0.161 E-score.
AATTGACG: the binding signal came out at 0.213 E-score.
For the sequence AATTTACC, the binding signal stood at 0.296 E-score.
Then ACTAATCG, with 0.0113 E-score; and TACATATA, with 0.347 E-score; and GAATTGTA, with 0.254 E-score.
Then ACTTACTA, with 0.306 E-score; and ACTGTGGA, with -0.123 E-score; and TCGGTAGA, with 0.231 E-score.
Then TCGATTAA, with 0.142 E-score; and AACTAAGA, with 0.138 E-score; and AAACCAAA, with -0.0651 E-score.
In the case of CAACTAGA, the binding signal came to 0.247 E-score.
Then GAACTATC, with 0.292 E-score; and CAGCTACA, with 0.0906 E-score.
Then GCTAACGA, with 0.123 E-score; and GGGTAAAA, with 0.184 E-score; and CGGTAGAC, with -0.0961 E-score.
Then ACCTAGTA, with 0.292 E-score.
For CTAGTAGC, the binding signal was 0.251 E-score.
Next, AGCTGAAG: 0.0654 E-score; CTAACTAC: 0.397 E-score; AATATAGG: 0.23 E-score.
Next, GTAGATAA: 0.407 E-score; TACATGTA: 0.339 E-score; CACAAAGC: 0.0266 E-score.
Turning to TATACATA, the binding signal is 0.37 E-score.
In the case of GCGAAGTA, the binding signal stood at 0.155 E-score.
Next, CTTAATAC: 0.18 E-score; CACTTATC: 0.23 E-score; ACTACCAG: 0.238 E-score.
Then GAAAACTA, with 0.346 E-score; and AGAATGTA, with 0.201 E-score.
Next, AGAATCTG: -0.0414 E-score.
On to TAATTCCA, for which the binding signal was 0.213 E-score.
For CTGCTATA, the binding signal stood at 0.0937 E-score.
Then GGAATTAA, with 0.111 E-score.
Regarding TCGAATCA, the binding signal is -0.0502 E-score.
With ATGGTGAG, the binding signal worked out at -0.0135 E-score.
Next, GCAACTGA: -0.0401 E-score; TAATTCTA: 0.345 E-score; CTCCATAC: 0.166 E-score.
Then AGGTTACG, with -0.0671 E-score.
Then GGTACATA, with 0.196 E-score; and GAATGGTA, with 0.317 E-score.
Turning to ACACTAAA, the binding signal was 0.174 E-score.
For GAGTTATA, the binding signal turned out to be 0.222 E-score.
Then TACACATA, with 0.315 E-score; and TCAAGCAA, with -0.0617 E-score.
Next, AAAATTTA: 0.293 E-score; ATAATATG: 0.232 E-score; CATTAATC: 0.219 E-score.
As for AATTCCGT, the binding signal was determined as -0.114 E-score.
Then ATATACTG, with 0.391 E-score; and ACGAAACT, with 0.337 E-score; and ACAATCTA, with 0.283 E-score.
Next, CCAAAAAG: -0.177 E-score; AGCCCTAA: -0.164 E-score; ATAGAAAC: 0.288 E-score.
Then AACTATTG, with 0.378 E-score; and CATATGTA, with 0.338 E-score.
Consider ACGTTAGA, for which the binding signal is 0.156 E-score.
Next, AACCGCCC: -0.131 E-score.
Next, AAAATACT: 0.416 E-score; CAGTTCTC: 0.00617 E-score; AACTTATC: 0.134 E-score.
Then TACTATAA, with 0.439 E-score; and GTCCAGAA, with -0.0598 E-score.
In the case of AGTCTGCG, the binding signal was 0.0274 E-score.
With GAACTAGA, the binding signal worked out at 0.36 E-score.
Next, GTTCTTAA: 0.122 E-score; CAAATATG: 0.194 E-score; AAGCCGAA: 0.00167 E-score.
Then ACGTGGGC, with -0.0245 E-score; and TAGTACCA, with 0.166 E-score; and GTAATATA, with 0.391 E-score.
For the sequence TAACTAAA, the binding signal stood at 0.151 E-score.
Next, AGCAAGCG: -0.0451 E-score.
